Source: PubChem
EBV LMP1 NFkB: inhibitors of Epstein-Barr LMP1-induced NF-kappaB reporter | inhibition, % at 12.5 µM | actives 0.69% (n = 350,000) | LMP1-induced NF-kappaB luciferase reporter cells, luminescence; in the data active = inhibition above about 41%; inconclusive = no clear call, values can overlap the other calls;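 also: 0% = neutral control wells and 100% = reference inhibitor control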
LGR2 antag: Drosophila LGR2 receptor signaling inhibition | HEK293 LGR2, CRE-luciferase, bursicon-stimulated, 4 h | inhibition, % at 9.99 µM | actives 0.35% (n = 380,000) | AID 720647;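 active = drop in luminescence signal, shown as inhibition above about 50% in the replicate tests, limit read from the data, passing the limit was not always enough; inconclusive = probably only some replicates passing the limit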;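 also: agonist challenge used bursicon conditioned medium at about half maximal strength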
TROY NFkB inh: inhibitors of TROY-dependent NF-kB signaling. Q293 LMP1-TROYcd NF-kB luciferase reporter, 4 h. inhibition, % at 10 µM. actives 0.98% (n = 360,000). AID 1347056;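 active = compounds whose plate-normalised and pattern-corrected inhibition of the luciferase reporter signal at the single screening dose is 50% or more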
EWS-Fli inh: inhibitors of EWS/Fli oncoprotein transcriptional activity | A673 NR0B1-luciferase reporter, viability-normalised | inhibition, % at 12.6 µM | actives 0.67% (n = 350,000) | AID 651661;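 active = mean inhibition of at least 50% after viability correction, with every replicate also passing that limit; inconclusive = mean reaches 50% but only one of two replicates passes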;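 also: firefly luciferase signal divided by Alamar Blue viability fluorescence both relative to DMSO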
TWEAK Fn14 block: inhibitors of TWEAK-Fn14 interaction signaling. TWEAK-stimulated Fn14 reporter cells, luciferase luminescence, 8 h. AID 1159606. actives 2% (n = 360,000). inhibition, % at 10 µM; in the data active = inhibition above about 50%
The depositor's hits bear a star; ? = inconclusive; . = no result shown. Hits are enriched below; roughly 2.6% of the tested compounds scored in any of these assays.

SMILES | EBV LMP1 NFkB | LGR2 antag | TROY NFkB inh | EWS-Fli inh | TWEAK Fn14 block
COCCN(CCOC)c1nc(-c2ccc(C)cc2)nc2ccccc12 | -5.8 | 32.5 | -25.9 | 1.7 | -7.2
O=C1/C(=C\c2cccnc2)SC(=S)N1C1CCS(=O)(=O)C1 (configuration not stated) | 18.6 | 54.8* | 12.6 | 0.5 | 71.1*
COC(=O)c1ccccc1NC(=O)c1ccc(COc2ccc(C)c(C)c2)o1 | 5.2 | . | . | . | 81.2*
Cc1cccc(OCc2nnc(SCc3nc4ccccc4c(=O)[nH]3)o2)c1 | -0.1 | . | -5.8 | . | -18.3
O=C(O)/C=C/C(=O)Nc1ccccc1C(=O)OCC(=O)c1ccc2c(c1)OCCO2 | 3.5 | 16.7 | 52.8* | -2.8 | 31.4
CC[C@@H](C(=O)[C@@H](C)[C@@H](O)[C@H](C)[C@@H]1O[C@@H]([C@@H](CC)C(=O)O)CC[C@@H]1C)[C@H]1O[C@]2(C=C[C@@H](O)[C@]3(CC[C@@](C)([C@H]4CC[C@](O)(CC)[C@H](C)O4)O3)O2)[C@H](C)C[C@@H]1C | -4.2 | . | 50.9* | 12.4 | 55.6*
C[C@H]1CN([C@@H](C)CO)C(=O)c2cc(C#CC3CCCCC3)cnc2O[C@@H]1CN(C)C(=O)NC1CCCC1 | . | 0.0 | . | -4.2 | .
Cc1cc(/C=N/Nc2ncnc(N)c2[N+](=O)[O-])c(C)n1-c1ccccc1 | 78.5* | 79.3* | 83.4* | 83.0* | 98.5*
CCCCC1C(=O)N(c2ccccc2)N(c2ccc(O)cc2)C1=O (configuration not stated) | 54.6* | . | 55.4* | 45.5 | 84.4*
COC(=O)c1ccccc1S(=O)(=O)NNC(=O)Nc1ccccc1 | 19.0 | 58.1* | 32.7 | 25.0 | 68.8*
Cn1cnnc1Sc1nc([N+](=O)[O-])nn1C | -1.1 | -8.6 | -4.3 | -6.2 | -9.2
CC(C)(C)c1ccc(C(=O)Nc2cnccn2)cc1 | 2.3 | . | 13.4 | . | 60.7*
CCNc1ccc(Br)cc(C(=O)/C=C/c2ccccc2Cl)c1=O | 83.3* | . | 8.6 | . | 8.0
Cc1cc(/C=c2\sc3nc4ccccc4n3c2=O)c(C)n1-c1ccc(C(=O)O)cc1 | -9.8 | -17.6 | -12.0 | -18.5 | 9.6
O=S(=O)(N[C@@H]1CC[C@@H](CCn2cc(Cc3ccccc3)nn2)O[C@@H]1CO)c1ccccc1F | . | 6.9 | . | . | .
CCOc1ccc2nc(NC(=O)Nc3ccccc3)sc2c1 | -64.7 | . | -44.1 | . | 6.9
CCCCCCCCn1ccc(=N)cc1 | 15.0 | 11.9 | 0.0 | 15.1 | -5.9
COc1ccc(CN(C)C(=O)c2cc(S(=O)(=O)Nc3ccccc3F)ccc2C)c(OC)c1 | . | 2.6 | -19.0 | 0.2 | 53.0*
Cc1csc(NC(=O)CSc2nnc(-c3ccc(Cl)cc3)n2N)n1 | -3.5 | -7.8 | -12.0 | . | 2.1
O=C1CN(C(=O)c2ccc(F)c(S(=O)(=O)N3CCOCC3)c2)c2ccccc2N1 | 46.1* | -7.2 | 13.8 | 3.5 | 8.8
Cc1c(C=NNc2ccccc2)[nH]c(=O)[nH]c1=O | -2.9 | 6.8 | -2.7 | 16.9 | -10.4
O=S(=O)(Nc1c(F)cccc1F)c1ccc(Cl)nc1 | 6.4 | -4.8 | 85.6* | -1.8 | 9.5
Brc1cccc(CSc2nnc(-c3ccncc3)o2)c1 | 70.8* | 34.4 | 24.4 | -15.8 | 62.5*
CCNc1nc(N)nc(-c2cc(Cl)ccc2O)n1 | -39.7 | . | 1.2 | . | 64.5*
CN1/C(=C/c2cccc[n+]2CCO)Sc2ccccc21 | -2.3 | -0.7 | -11.2 | -7.5 | -20.5
SMILES | EBV LMP1 NFkB | LGR2 antag | TROY NFkB inh | EWS-Fli inh | TWEAK Fn14 block
CN1C(=O)c2cc(NC(=O)C3CCCC3)ccc2OC[C@H]2O[C@H](CC(=O)NCC3CC3)CC[C@H]21 | . | 3.3 | . | 10.1 | .
CCOC(=O)c1cc(-c2ccccc2)sc1NC(=O)C(C)(C)C | -6.7 | . | -1.0 | . | 95.6*
COc1ccc(-n2c(C)cc(C(=O)COc3ccc(C)nc3[N+](=O)[O-])c2C)cc1 | 19.2 | 14.3 | 57.9* | . | 49.8
CC(C)(C)N(Cc1ccc2c(c1)OCO2)C(=O)/C=C\S(=O)c1ccccc1 (configuration not stated) | 18.6 | 58.8* | 27.9 | 46.5 | 87.5*
CCCCS(=O)(=O)N1CCCC(C(=O)Nc2ccc(Cl)cn2)C1 (configuration not stated) | -11.9 | -2.5 | 4.7 | 2.3 | 85.5*
Cc1ccc(C(=O)c2cccc(N)c2)cc1C | 27.7 | -23.5 | 32.0 | ? | 51.5*
Cc1noc(C)c1NC(=O)N(C)C[C@@H]1OCCCC[C@H](C)Oc2ccc(NC(=O)c3ccncc3)cc2C(=O)N([C@H](C)CO)C[C@@H]1C | . | 0.2 | . | -6.2 | .
CCCOC(=O)c1cccc(Nc2nc(-c3cccnc3)nc3ccccc23)c1 | -16.6 | 4.7 | 24.3 | 28.2 | 56.8*
